# Screens: PubChem BioAssay, National Center for Advancing Translational Sciences (NCATS)
# In the library only some 1.8% were active in any assay of this set; here they are far more common.
# RGS4 inh: blocks human RGS4-accelerated GTP hydrolysis; P49798; AID 504845; Potency, µM (highest dose often 114 µM), without a hit: at the highest dose activity change, negative = inhibition, actives largely listed as inhibitors; 390,000 tested, 0.039% active; Transcreener GDP fluorescence polarization, RGS4-accelerated GTP hydrolysis; also: % is scaled to controls: 0 for no effect and ±100 for the full control effect; nearly all actives have a fitted effect of over 75% in size
#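 MLSMR compounds (23 nl, pin-transferred) preincubated 10 min at room temperature with a 500nM (2x) first reagent, then RGS4 at 900nM (2x) plus Transcreener GDP mix added; fluorescence polarization (620/688 nm) read before and after 90 min at 30 °C.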
# GLP1R inv ag: inverse agonists of human GLP-1 receptor; P43220; HEK293 GLP-1R CRE-luciferase, luminescence, 24 h; GLP-1R form is constitutively active; Potency, µM (top dose mostly 38.3 µM), for the others: top-dose activity change, negative = inhibition, actives largely listed as inhibitors; 410,000 tested, 1.6% active; also: % is scaled to controls: 0 for no effect and ±100 for the full control effect; nearly all actives have a fitted effect of over 55% in size
#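 qHTS in 1536-well format: reporter HEK293 cells expressing constitutive GLP-1R activity in DMEM + 10% Nu serum, 24 hr with compounds at 37 deg C, luminescence read after 12 min with detection reagent.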
# GLP1R cytotox: cytotoxicity counter-screen for GLP-1 receptor inverse agonists; 410,000 tested, 0.13% active; HEK293 cAMP-luciferase reporter cells, luminescence, 24 h; Potency, µM (highest dose often 38.3 µM), inactives show top-dose activity change, negative = inhibition, most hits filed as inhibitors;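 also: loss of luciferase light is scored as toxicity; % is scaled to controls: 0 for no effect and ±100 for the full control effect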
#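 Cells in DMEM/10% Nu serum/1% pen-strep, 1536-well format. Pre-incubated 12 h, dosed with 23 nL compound, incubated a further 24 h. Luciferase detection, 12 min at room temp, luminescence.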
# GLP-1R agonist: agonists of human GLP-1 receptor; P43220; HEK293 GLP-1R CRE-luciferase, luminescence, 4-6 h; cells express a hypersensitive GLP-1R form; Potency, µM (titrated, usually from 45.6 µM), for inactives: at the highest dose activation, most hits filed as activators; 380,000 tested, 0.007% active; also: % of control where 0% means no effect
# PTHR1 ag: PTHR1 (human) receptor agonism; Q03431; HEK293 GP2 PTHR1 cells, GloSensor cAMP luminescence, 1 h; Potency, µM (titrated, usually from 115 µM), for inactives: top-dose activation, usual class: activators; 410,000 tested, 0.075% active; also: nearly all actives have a fitted effect of over 55% in size
# Target sequence (Q03431 whole entry, looked up): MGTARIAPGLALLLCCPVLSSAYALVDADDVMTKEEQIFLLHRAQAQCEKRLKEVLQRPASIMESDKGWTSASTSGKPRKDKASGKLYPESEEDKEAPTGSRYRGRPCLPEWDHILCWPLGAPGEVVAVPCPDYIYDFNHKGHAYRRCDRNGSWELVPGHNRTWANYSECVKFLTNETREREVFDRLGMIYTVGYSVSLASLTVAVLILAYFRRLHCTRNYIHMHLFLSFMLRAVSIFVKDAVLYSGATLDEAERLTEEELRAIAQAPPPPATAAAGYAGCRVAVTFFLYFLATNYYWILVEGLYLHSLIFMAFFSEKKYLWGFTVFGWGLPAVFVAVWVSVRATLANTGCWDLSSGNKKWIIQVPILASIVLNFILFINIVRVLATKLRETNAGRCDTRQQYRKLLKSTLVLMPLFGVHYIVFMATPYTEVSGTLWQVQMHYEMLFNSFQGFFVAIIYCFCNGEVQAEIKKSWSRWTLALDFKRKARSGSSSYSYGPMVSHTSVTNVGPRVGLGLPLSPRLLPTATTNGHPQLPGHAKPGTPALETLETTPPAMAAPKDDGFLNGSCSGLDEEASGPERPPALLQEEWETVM
#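 HEK-293-derived GP2 cells expressing PTHR1 and a GloSensor cAMP reporter, 3,000/well, plated overnight, given luciferin plus IBMX (each 0.5 mM as added) for 1 h at 37 °C, then compound for 1 h at 37 °C. Luminescence was read after 15 min at room temperature.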
# GCN5L2 inh: inhibitors of human GCN5L2 histone acetyltransferase; GCN5L2 HAT assay, ThioGlo1 CoA-SH fluorescence; AID 504327; Potency, µM (highest dose often 58.9 µM), inactives show at the highest dose activity change, negative = inhibition, hits mostly inhibitors; 390,000 tested, 0.21% active; also: % is scaled to controls: 0 for no effect and ±100 for the full control effect
#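 Titration-based screen in which CoA formation is detected via maleimide probe ThioGlo1 (50uM) turning fluorescent on thiol reaction; substrates H3(1-25) 75uM and acetyl-CoA 70uM, GCN5L2 20nM, 20 min incubation at room temperature.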
# An asterisk follows results filed as active; i = inactive; ? = inconclusive; nt = not tested or not shown; [ ] = remark or other dose. Calls follow the shape of the dose curve; as a rule, active = well fitted curve in the direction sought with a large enough effect; inconclusive = small, poorly fitted or top-dose-only effect, or another doubt; inactive = no such curve, though single readings can be large; an effect the other way counts as inactive or inconclusive. Potency is read from the fitted curve at half-maximal effect.
SMILES,RGS4 inh,GLP1R inv ag,GLP1R cytotox,GLP-1R agonist,PTHR1 ag,GCN5L2 inh
Oc1ccc(-c2nccs2)cc1,-8%,26%,-4%,7%,i,nt
COc1ccc(C2Nc3ccccc3C(=O)N2Cc2ccco2)cc1COc1ccc(F)cc1 (stereo not given),-6%[11.4 µM],10µM*,-8%,-14%,-25%,4%
C[C@H](NCc1ccccc1)c1ccccc1,nt,nt,nt,nt,nt,9%
CN(CC/C=C1/c2ccccc2CSc2ccccc21)CCCO,8%,5.6µM*,?,2%,i,0%
CC1=C(C(=O)Nc2ccccc2C(=O)NC2CCCCC2C)SCCO1 (stereo not given),-2%,10µM*,0%,1%,-37%,-24%
Cc1ccccc1Cn1cnc2nc3c(cc2c1=O)CC(C)CC3 (stereo not given),-21%,8%,-19%,nt,-19%,2%
O=C(CSc1cccc[n+]1[O-])c1ccccc1Br,9%,?,0.79µM*,3%,4%,-4%
COc1ccc([C@@H]2CC=C(C(=O)O)[C@H](c3ccc(F)cc3)N2S(=O)(=O)c2ccccc2C)cc1,-29%,?,-13%,-4%,-2%,-12%
C=CCNc1nc(-c2ccccc2)c(C(=O)OCC)cc1C#N,-17%[11.4 µM],5µM*,?,25%,0%,0%
CCOc1ccc(Cl)cc1-c1cc(C(=O)NCc2cccc(C(F)(F)F)c2)[nH]n1,nt,?,0%,1%,-44%,nt
CC1CCN(c2ccc3nnc(CCC(=O)N4CCN(c5ccc(F)cc5)CC4)n3n2)CC1,14%[11.4 µM],-27%,-18%,15%,-7%,-10%
CCOc1ccc(C(=O)O/N=C(\N)c2ccccn2)cc1,-8%,2.5µM*,?,-8%,-46%,-10%
COc1cccc(Cn2c(=O)n(-c3ccc(C)c(F)c3)c(=O)c3sc4ccccc4c32)c1,-29%,-8%,3%,0%,i,4%
CCC(=O)N1CC2(CC(c3cccc(NC(=O)COc4ccc(Cl)cc4)c3)=NO2)C[C@@H]1C(N)=O (stereo not given in full),nt,nt,nt,nt,nt,-2%
CCN(Cc1ccccc1)CC(O)COC(c1ccc(OC)cc1)c1ccc(OC)cc1 (stereo not given),-10%,10µM*,?,13%,i,-7%
COc1ccc(C2CC(=O)N3CN(c4ccccc4F)CSC3=C2C#N)cc1OC (stereo not given),?,29%,4%,3%,i,22µM*
Nc1ncnc2c1ncn2[C@@H]1O[C@H](CNC(=O)[C@@H]2CCC(=O)N2)[C@@H](O)[C@H]1O,20%,11%,-6%,-4%,i,-1%
CCCN(CC(=O)Nc1ccccc1OC)C(=O)CC1CCCC1,-3%,8.9µM*,14%,1%,-4%,-5%
Cc1ccccc1C(=O)Nc1cccc(C(=O)Nc2ccccc2C(=O)O)c1,-5%,6%,4%,0%,-39%,3%
O=C(NCc1ccccn1)c1ccc(Cl)cc1Cl,-5%,44%,2%,-10%,i,-2%
Cc1cc(N2CCC(C)CC2)nc(SCC(=O)c2ccccc2)n1,-39%,3.2µM*,1%,1%,-27%,-5%
CN[C@H]1C[C@H]2c3[nH]c4ccc(-c5ccc(OC)cc5)cc4c3CCN2C(=O)[C@H]1[C@H](C)O,nt,5.6µM*,?,-5%,-16%,nt
Cc1cc(C)nc(SCC(=O)c2ccc(O)c(O)c2)n1,7%,1%,0%,9%,-6%,47%
Cc1ccc(-n2ncc3c(NC4CCCCCC4)ncnc32)cc1,12%,4.5µM*,-13%,nt,-37%,-4%
Cc1cc(C)n(CC(O)Cn2c3ccccc3c3ccccc32)c(=O)n1 (stereo not given),-9%,16%,-4%,-1%,-19%,-4%
